Assay results: PubChem BioAssay AID1159580 (chemical genetic matrix, 2015)
Among all 5,500 compounds or so, about 2,000 (36%) were called active. Inconclusive results (about 18%) are left out. No stated cut-off is given here; in the data, active means normalized growth mostly below about 0.91 (no sharp cut-off); inconclusive means no clear call, values can overlap the other calls; inactive means mostly above about 0.92. The list shows a part of the results.

Assay: chemical genetic growth profiling, strain panel (AID 1159580);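 further: tested at 20 µM; growth read once vehicle control cultures reached saturation at 30 °C; 1 = growth at the plate median or of vehicle wells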
Conditions: growth OD

Measured: normalized growth

C=C[C@@]1(C)CC(=O)[C@@]2(O)[C@](C)(O1)[C@@H](OC(C)=O)[C@@H](O)C1C(C)(C)CC[C@H](O)[C@@]12C (some centres not stated)
inactive: S. cerevisiae deletion strains, locus YJR075W, strain HOC1, stronger effect = lower value 0.997 | S. cerevisiae deletion strains, locus YKL009W, strain mrt4, stronger effect = lower value 0.964 | S. cerevisiae deletion strains, locus YKL068W, stronger effect = lower value 0.992 | S. cerevisiae deletion strains, locus YKL085W, strain MDH1 (second series), stronger effect = lower value 0.966 | S. cerevisiae deletion strains, locus YKL085W, strain MDH1, stronger effect = lower value 0.966 | S. cerevisiae deletion strains, locus YKL160W, strain elf1, stronger effect = lower value 0.963 | S. cerevisiae deletion strains, locus YKL190W, strain CNB1, stronger effect = lower value 0.99 | S. cerevisiae deletion strains, locus YKR001C, strain vps1, stronger effect = lower value 0.984 | S. cerevisiae deletion strains, locus YKR026C, strain gcn3, stronger effect = lower value 0.997 | S. cerevisiae deletion strains, locus YKR091W, strain srl3, stronger effect = lower value 0.971 | S. cerevisiae deletion strains, locus YLL001W, strain dnm1, stronger effect = lower value 1.02 | S. cerevisiae deletion strains, locus YLL026W, stronger effect = lower value 0.964 | S. cerevisiae deletion strains, locus YLL041C, strain sdh2, stronger effect = lower value 0.969 | S. cerevisiae deletion strains, locus YLR027C, strain aat2, stronger effect = lower value 0.98 | S. cerevisiae deletion strains, locus YLR039C, strain RIC1, stronger effect = lower value 0.939 | S. cerevisiae deletion strains, locus YLR058C, strain SHM2, stronger effect = lower value 0.982 | S. cerevisiae deletion strains, locus YLR102C, strain apc9, stronger effect = lower value 0.974 | S. cerevisiae deletion strains, locus YLR113W, strain HOG1, stronger effect = lower value 0.955 | S. cerevisiae deletion strains, locus YLR221C, strain rsa3, stronger effect = lower value 1.03 | S. cerevisiae deletion strains, locus YLR258W, strain gsy2, stronger effect = lower value 0.965 | S. cerevisiae deletion strains, locus YLR262C, strain YPT6 (second series), stronger effect = lower value 0.968 | S. cerevisiae deletion strains, locus YLR262C, strain YPT6, stronger effect = lower value 0.894 | S. cerevisiae deletion strains, locus YLR268W, strain sec22, stronger effect = lower value 1.07 | S. cerevisiae deletion strains, locus YLR320W, strain mms22, stronger effect = lower value 1.01 | S. cerevisiae deletion strains, locus YLR330W, strain CHS5, stronger effect = lower value 0.989 | S. cerevisiae deletion strains, locus YLR342W, strain FKS1 (second series), stronger effect = lower value 0.987 | S. cerevisiae deletion strains, locus YLR342W, strain FKS1, stronger effect = lower value 0.991 | S. cerevisiae deletion strains, locus YLR357W, strain rsc2, stronger effect = lower value 0.987 | S. cerevisiae deletion strains, locus YLR370C, strain arc18, stronger effect = lower value 0.978 | S. cerevisiae deletion strains, locus YLR371W, strain rom2, stronger effect = lower value 0.968 | S. cerevisiae deletion strains, locus YLR384C, strain iki3, stronger effect = lower value 0.993 | S. cerevisiae deletion strains, locus YLR418C, strain cdc73, stronger effect = lower value 0.99 | S. cerevisiae deletion strains, locus YML016C, strain PPZ1, stronger effect = lower value 0.991 | S. cerevisiae deletion strains, locus YML032C, strain rad52, stronger effect = lower value 1.01 | S. cerevisiae deletion strains, locus YML120C, strain ndi1, stronger effect = lower value 0.989 | S. cerevisiae deletion strains, locus YML124C, strain tub3, stronger effect = lower value 0.983 | S. cerevisiae deletion strains, locus YMR058W, strain fet3, stronger effect = lower value 0.982 | S. cerevisiae deletion strains, locus YMR078C, strain ctf18, stronger effect = lower value 0.985 | S. cerevisiae deletion strains, locus YMR125W, strain sto1, stronger effect = lower value 0.974 | S. cerevisiae deletion strains, locus YMR129W, stronger effect = lower value 0.965 | S. cerevisiae deletion strains, locus YMR205C, strain PFK2, stronger effect = lower value 0.998 | S. cerevisiae deletion strains, locus YMR223W, strain ubp8, stronger effect = lower value 0.98 | S. cerevisiae deletion strains, locus YMR231W, strain pep5, stronger effect = lower value 0.992 | S. cerevisiae deletion strains, locus YMR263W, strain SAP30, stronger effect = lower value 0.992 | S. cerevisiae deletion strains, locus YMR307W, strain GAS1, stronger effect = lower value 1 | S. cerevisiae deletion strains, locus YNL067W, strain RPL9B, stronger effect = lower value 1.01 | S. cerevisiae deletion strains, locus YNL071W, strain lat1, stronger effect = lower value 0.988 | S. cerevisiae deletion strains, locus YNL128W, strain TEP1, stronger effect = lower value 0.965 | S. cerevisiae deletion strains, locus YNL153C, strain GIM3, stronger effect = lower value 1.01 | S. cerevisiae deletion strains, locus YNL183C, strain NPR1, stronger effect = lower value 0.933 | S. cerevisiae deletion strains, locus YNL209W, strain ssb2, stronger effect = lower value 0.992 | S. cerevisiae deletion strains, locus YNL233W, strain BNI4, stronger effect = lower value 1.01 | S. cerevisiae deletion strains, locus YNL248C, strain rpa49, stronger effect = lower value 0.919 | S. cerevisiae deletion strains, locus YNL250W, strain rad50, stronger effect = lower value 0.972 | S. cerevisiae deletion strains, locus YNL271C, strain bni1, stronger effect = lower value 0.987 | S. cerevisiae deletion strains, locus YNL298W, strain CLA4, stronger effect = lower value 0.959 | S. cerevisiae deletion strains, locus YNL307C, strain MCK1, stronger effect = lower value 0.996 | S. cerevisiae deletion strains, locus YNL322C, strain KRE1 (second series), stronger effect = lower value 0.939 | S. cerevisiae deletion strains, locus YNL322C, strain KRE1, stronger effect = lower value 0.994 | S. cerevisiae deletion strains, locus YNR049C, strain mso1, stronger effect = lower value 0.959 | S. cerevisiae deletion strains, locus YNR052C, strain pop2, stronger effect = lower value 0.984 | S. cerevisiae deletion strains, locus YOL006C, strain TOP1, stronger effect = lower value 0.997 | S. cerevisiae deletion strains, locus YOL012C, strain htz1 1.15 | S. cerevisiae deletion strains, locus YOL147C, strain pex11, stronger effect = lower value 0.999 | S. cerevisiae deletion strains, locus YOR001W, strain rrp6, stronger effect = lower value 1.03 | S. cerevisiae deletion strains, locus YOR061W, strain CKA2, stronger effect = lower value 0.972 | S. cerevisiae deletion strains, locus YOR069W, strain VPS5, stronger effect = lower value 0.993 | S. cerevisiae deletion strains, locus YOR070C, strain gyp1, stronger effect = lower value 0.986 | S. cerevisiae deletion strains, locus YOR080W, strain dia2, stronger effect = lower value 0.973 | S. cerevisiae deletion strains, locus YOR083W, strain WHI5, stronger effect = lower value 0.92 | S. cerevisiae deletion strains, locus YOR106W, strain vam3, stronger effect = lower value 0.919 | S. cerevisiae deletion strains, locus YOR136W, strain idh2, stronger effect = lower value 0.978 | S. cerevisiae deletion strains, locus YOR144C, strain elg1, stronger effect = lower value 0.991 | S. cerevisiae deletion strains, locus YOR184W, strain ser1, stronger effect = lower value 0.978 | S. cerevisiae deletion strains, locus YOR231W, strain MKK1, stronger effect = lower value 0.966 | S. cerevisiae deletion strains, locus YOR265W, strain rbl2, stronger effect = lower value 0.988 | S. cerevisiae deletion strains, locus YOR270C, strain vph1, stronger effect = lower value 0.94 | S. cerevisiae deletion strains, locus YOR290C, strain snf2, stronger effect = lower value 0.955 | S. cerevisiae deletion strains, locus YOR316C, strain cot1, stronger effect = lower value 0.984 | S. cerevisiae deletion strains, locus YPL051W, strain arl3, stronger effect = lower value 0.97 | S. cerevisiae deletion strains, locus YPL055C, strain LGE1, stronger effect = lower value 0.998 | S. cerevisiae deletion strains, locus YPL078C, strain atp4, stronger effect = lower value 0.955 | S. cerevisiae deletion strains, locus YPL106C, strain sse1, stronger effect = lower value 0.955 | S. cerevisiae deletion strains, locus YPL240C, strain hsp82, stronger effect = lower value 0.987 | S. cerevisiae deletion strains, locus YPL241C, strain CIN2, stronger effect = lower value 0.989 | S. cerevisiae deletion strains, locus YPL256C, strain CLN2, stronger effect = lower value 0.973 | S. cerevisiae deletion strains, locus YPR119W, strain clb2, stronger effect = lower value 0.978 | S. cerevisiae deletion strains, locus YPR141C, strain kar3, stronger effect = lower value 0.975 | S. cerevisiae deletion strains, locus YPR163C, strain tif3, stronger effect = lower value 0.993 | S. cerevisiae deletion strains, locus YPR167C, strain met16, stronger effect = lower value 0.986 | S. cerevisiae deletion strains, strain wtn01, stronger effect = lower value 0.997 | S. cerevisiae strains, strain wild type, stronger effect = lower value 0.984
